# Source: PubChem BioAssay (NCI)
# Compounds without any hit were thinned out: in the full panel of roughly 83,000, 20% have a hit.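 Cell lines were cultured in 96-well plates, exposed to a single compound concentration, and assessed for percent growth 48 hours later.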 Unmarked numbers belong to inactive results. The source made the active and inactive calls.
# Test system: OVCAR-4 ovarian
# Assay: NCI-60 one-dose screen, 48 h (100 = growth as untreated, 0 = no growth, -100 = all killed)
# Settings: 10 µM unless noted
# Method: Growth inhibition of the OVCAR-4 human tumor cell line is measured as a screen for anti-cancer activity. Cells are grown in 96 well plates and exposed to the test compound for 48 hours. Compounds are tested at a single concentration, which is 10^-5 M for most compounds. The reported endpoint is percent growth (GI% or GIPRCNT), where numbers from 0 - 100% represent growth inhibition, and numbers from -100% - 0 represent cell death. For example, a value of 40 represents 60% growth inhibition. A value of 0 means no net growth occurred over the course of the experiment. A value of -40 indicates 40% of cells at the beginning of the experiment died by the end of the experiment. A value of -100 means all cells are dead at the end of the experiment.
# NCI-60 Human Tumor Cell Lines Screen was performed using the standard one-dose NCI protocol, which is described in more detail at https://dtp.cancer.gov/discovery_development/nci-60/default.htm.
# Compounds with GIPRCNT values below 10 were considered active. Activity score was based on GIPRCNT using the following formula: […]
# Score is 0 for GIPRCNT values of 100 or above, 50 for GIPRCNT values of 0, and 100 for GIPRCNT values of -100.
row,Compound,growth
1,CN1CCN(c2ccc3nc(-c4ccc(OCCCCN5CCN(CCCCN6C(=O)c7cccc8cccc(c78)C6=O)CC5)cc4)[nH]c3c2)CC1,80.5%
2,Nc1ccc(S(=O)(=O)O)c2ccc(N=Nc3ccc(N=Nc4ccc(S(=O)(=O)O)cc4)c4ccccc34)c(O)c12,115%
3,COc1cc(C=Nc2oc(-c3ccccc3)c(-c3ccccc3)c2C#N)cc(CN2CCCCC2)c1O,91.6%
4,O=C1c2cc3c(cc2-c2c1c1ccc(F)cc1c(=O)n2C[C@H](O)[C@H](O)[C@H](O)CO)OCO3,5.07% (active)
5,COc1ccc(CN2c3ccccc3Oc3ccccc32)cc1O,55.1%
6,Cc1nn(-c2cc(=O)[nH]c3ccc(Cl)cc23)c(N)c1C#N,89.2%
7,N#CN1CC[C@H](C(=O)Nc2cc3cc(C(N)=O)ccc3cn2)C1,4.32% (active)
8,NC1=C(Cl)C(=O)c2ccc(S(N)(=O)=O)cc2C1=O,-100% (active)
9,COc1cccc(-c2nn(C(C)(C)C)cc2-c2ccnc(NCCCNS(=O)(=O)c3ccc(C)cc3)c2)c1,103%
10,N#Cc1c(-c2ccc(Cl)cc2)nc(N=Nc2c(O)[nH]c3ccc(Cl)cc23)nc1N1CCOCC1,99.8%
11,CN1CCN(CCCOc2cccc3nc(Nc4cc(Cl)cc(Cl)c4)ccc23)CC1,42.7%
12,COc1ccc(-c2nn(-c3ccc(Cl)cc3)cc2-c2nc3ccccc3[nH]2)cc1,88%
13,Cc1cc(N2CCN(c3ccnc4cc(Cl)ccc34)CC2)nc(N2CCOCC2)n1,77.8%
14,O=C1c2cc3c(cc2-c2c1c1ccc(Cl)cc1c(=O)n2CCCN1CCOCC1)OCO3,91.9%
15,COc1ccc(S(=O)(=O)N2CCCCCC2)cc1NC(=O)c1[nH]c(C)c2c1CCCCC2=O,37.3%
16,Fc1ccc2[nH]cc(SSc3c[nH]c4ccc(F)cc34)c2c1,46.6%
17,OCCN1CCN(c2nc(Nc3ccc(-c4nc5ccccc5[nH]4)cc3)c3cn[nH]c3n2)CC1,-74.6% (active)
18,O=C1/C(=C/c2ccc3c(c2)OCO3)SC(=S)N1CCc1ccc(O)cc1,82.9%
19,CC(C)(C)c1cc(C(C)(C)C)cc(S(=O)(=O)Nc2cc3ccccc3cc2C(=O)NCCN)c1,70.6%
20,COc1ccc(-c2nc3ccc(-c4nc5ccc(N6CCN(c7ccccc7)CC6)cc5[nH]4)cc3[nH]2)cc1OC,-49.9% (active)

row,Compound,growth
1,c1ccc(-c2c(-c3ccccc3)[n+](Cc3ccc4ccccc4c3)c(-c3ccc(-c4nc5ccccc5s4)cc3)n2Cc2ccc3ccccc3c2)cc1,-62.9% (active)
2,COc1ccc(/C=C/C(=O)c2ccc(O)c(CN3CCN(c4cc5c(cc4F)c(=O)c(C(=O)O)cn5C4CC4)CC3)c2)cc1,88.1%
3,O=C1C=CC(=O)N1c1ccc2c(c1)Cc1cc(F)ccc1-2,83.3%
4,Clc1ccc2c(NCCNc3nc(N4CCCCC4)nc4ccccc34)ccnc2c1,34.2%
5,CN(C)c1ccc(NC(=O)c2ccc(/C=C/C(=O)c3ncc[nH]3)cc2)cc1,75.7%
6,COc1ccc(CN2c3ccccc3Oc3ccccc32)cc1F,71.7%
7,Nc1nc2ccc3[nH]ncc3c2c2c1CCCC2,16.2%
8,N#Cc1nnn(-c2ccc(S(N)(=O)=O)cc2)c1NC(=O)CCl,103%
9,Nc1n[nH]c2cc(F)c([C@@H]3Nc4ccc5[nH]ncc5c4[C@H]4C5CCC(C5)[C@@H]34)cc12 (stereo not given in full),32.1%
10,O=C1C=C(O)C(=O)C(CC2=C(O)C(=O)C=C(O)C2=O)=C1O,101%
11,NS(=O)(=O)c1ccc(CN=C2NC(=O)S/C2=C\c2ccc(Br)cc2)cc1,112%
12,CCOC(=O)n1cc(-c2nonc2-c2cn(C)c3ncccc23)c2cc(F)ccc21,55.3%
13,O=C(Cc1ccc(/C=C/C(=O)c2ncc[nH]2)cc1)Nc1ccccc1,68.2%
14,COc1cc(/C=C/c2cc(O)c3cc(C(C)=O)c(=O)oc3c2)cc2c1O[C@]1(C)CC[C@@H](O)C(C)(C)[C@H]1C2,66.1%
15,CC(C)(O)c1cn(CCCCN2C(=O)C(=O)c3ccccc32)nn1,96.5%
16,Cc1ccc(NS(=O)(=O)c2ccc(-c3cnc(C4CC4)o3)cc2)cc1C,43.2%
17,COc1ccc(/C=C(\C#N)C(=O)Nc2cccc(Nc3nc(SC)nc(-c4cccc([N+](=O)[O-])c4)c3C#N)c2)cc1OC,91.1%
18,COc1cc(Nc2cc(C)nc(N3CCN(c4ccnc5cc(Cl)ccc45)CC3)n2)cc(OC)c1,34.5%
19,C=CC(=O)Nc1cccc(-c2nc(SC)nc(Nc3ccccc3OC)c2C#N)c1,-26.4% (active)
20,CCN1CCN(c2nc(NCCCNc3ccnc4cc(Cl)ccc34)c3ccccc3n2)CC1,48%
